In PubChem BioAssay (Tox21) one finds Potency and outcome data, which are given here for six molecules.

Assay [1] can be described thus: qHTS assay to identify aromatase inhibitors - cell viability counter screen (AID 743084).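 Further: cells stimulated with testosterone during compound exposure; nearly all actives have a fitted effect of over 55% in size.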
Assay [2] addresses Aryl hydrocarbon receptor (Homo sapiens) (UniProt P35869). Put plainly: qHTS assay to identify small molecule that activate the aryl hydrocarbon receptor (AhR) signaling pathway (AID 743085). Further: nearly all actives have a fitted effect of over 15% in size. Further: potency means the concentration at half of the fitted maximal effect.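 On activation: HG2L7.5c1 human HepG2 liver cells with stably integrated DRE-driven firefly reporter; series mostly up to about 70 µM.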 Summed up: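 Steps: seed HepG2-AhR-luc cells; allow 5 h at 37C; pin-transfer test compound or vehicle; incubate 24 h at 37C; add viability dye (30 min, 37C) and read fluorescence; add luciferase substrate (30 min, RT) and read luminescence.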

The nature of assay [3]: qHTS assay to identify small molecule that activate the aryl hydrocarbon receptor (AhR) signaling pathway - cell viability counter screen (AID 743086).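 Further: HepG2 liver cells carrying the AhR DRE luciferase reporter; series mostly up to about 70 µM; nearly all actives have a fitted effect of over 45% in size.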 Summed up:
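HepG2-AhR-luc (HG2L7.5c1) cells, 4000/well, were preincubated 5 h at 37C, exposed to compound in qHTS format for 24 hr at 37C, then given CellTiter-Fluor for 30 min; viability was read as fluorescence in the reporter wells.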
For orientation: Quantitative high-throughput screening tests each substance at several concentrations.

Assay [4] concerns the target Peroxisome proliferator-activated receptor gamma (Homo sapiens) (UniProt P37231). Description: qHTS assay to identify small molecule agonists of the peroxisome proliferator-activated receptor gamma (PPARg) signaling pathway (AID 743094; active means well fitted activation curve with a large enough effect in the signal ratio in the repeat runs, not every such curve was filed as active; the % refers to the signal ratio). Summed up:
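Agonist activity was taken from a beta-lactamase reporter (FRET substrate, 1 h at room temperature) in HEK293H cells carrying a PPARg UAS-bla construct. Compounds in DMSO were incubated 17 h at 37C after a 5 h cell pre-incubation.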

Assay [5] in a line: qHTS assay to identify small molecule antagonists of the peroxisome proliferator-activated receptor gamma (PPARg) signaling pathway - cell viability counter screen (AID 743194). Further: nearly all actives have a fitted effect of over 55% in size. Summed up:
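PPARg-UAS-bla HEK293H cells were plated, rested 5 h at 37 C, then treated with compounds plus rosiglitazone (50 nM final) for 17 h at 37 C; viability was then read by CellTiter-Glo luminescence after 30 min at room temperature.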

Assay [6] in a line: qHTS assay for small molecule agonists of the antioxidant response element (ARE) signaling pathway (AID 743202; active means well fitted activation curve with a large enough effect in the signal ratio in the repeat runs, not every such curve was filed as active; the % refers to the signal ratio). In a few lines: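 Steps: seed ARE-bla HepG2 cells (2,000/well); incubate 5 h at 37 C; add compounds by pin tool; incubate 16 h at 37 C; add FRET substrate; read fluorescence after 2 h at RT.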
Assay [7] can be described thus: qHTS assay for small molecule agonists of the antioxidant response element (ARE) signaling pathway - cell viability counter screen (AID 743203; calls by dose curve; further: nearly all actives have a fitted effect of over 55% in size). Summed up: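 Viability counter screen: CellTiter-Glo luminescence, read after 30 min at room temperature, in ARE-bla HepG2 wells. Compound exposure lasted 16 h at 37C/5% CO2, following a 5 h pre-incubation of the cells after plating.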

A short description of assay [8]: qHTS assay for small molecule activators of the heat shock response signaling pathway - cell viability counter screen (AID 743209). Further: nearly all actives have a fitted effect of over 50% in size. Summed up: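 Cytotoxicity counter screen run in the same wells as the heat-shock bla reporter assay: HeLa HSE-bla cells, 5 h compound exposure at 37 C, viability read by CellTiter-Glo luminescence.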
Assay [9] is described as follows: qHTS assay for small molecule activators of the heat shock response signaling pathway (AID 743210; active means well fitted activation curve with a large enough effect in the signal ratio in the repeat runs, with a control signal flat, not every such curve was filed as active; the % refers to the signal ratio;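 further: HeLa cells with beta-lactamase reporter driven by heat shock elements; series mostly up to about 63 µM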). Summed up: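 Activation of heat shock element-controlled beta-lactamase expression is measured in HeLa cells by LiveBLAzer FRET fluorescence, with compound exposure lasting 5 h at 37 C and substrate loading 2.5 h at room temperature.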
Assay [10] in a line: qHTS assay to identify small molecule agonists of the peroxisome proliferator-activated receptor delta (PPARd) signaling pathway - cell viability counter screen (AID 743211). Further: nearly all actives have a fitted effect of over 55% in size. In a few lines:
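Viability of GeneBLAzer PPARd UAS-bla HEK293H cells was assessed after 17 h compound incubation at 37C, using CellTiter-Glo reagent added after the reporter read and luminescence recorded 30 min later.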

In assay [11] the target is Peroxisome proliferator-activated receptor delta (Homo sapiens) (UniProt Q03181). Put plainly: qHTS assay to identify small molecule agonists of the peroxisome proliferator-activated receptor delta (PPARd) signaling pathway (AID 743212; calls by dose curve). Summed up: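 Cells expressing a UAS-driven beta-lactamase reporter (PPARd-bla HEK293H) were given test compounds after a 5 h settle and kept at 37 C. Reporter activity was then measured as FRET fluorescence using LiveBLAzer B/G substrate.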
Sequence of Peroxisome proliferator-activated receptor delta (Homo sapiens) (Q03181 whole entry, looked up): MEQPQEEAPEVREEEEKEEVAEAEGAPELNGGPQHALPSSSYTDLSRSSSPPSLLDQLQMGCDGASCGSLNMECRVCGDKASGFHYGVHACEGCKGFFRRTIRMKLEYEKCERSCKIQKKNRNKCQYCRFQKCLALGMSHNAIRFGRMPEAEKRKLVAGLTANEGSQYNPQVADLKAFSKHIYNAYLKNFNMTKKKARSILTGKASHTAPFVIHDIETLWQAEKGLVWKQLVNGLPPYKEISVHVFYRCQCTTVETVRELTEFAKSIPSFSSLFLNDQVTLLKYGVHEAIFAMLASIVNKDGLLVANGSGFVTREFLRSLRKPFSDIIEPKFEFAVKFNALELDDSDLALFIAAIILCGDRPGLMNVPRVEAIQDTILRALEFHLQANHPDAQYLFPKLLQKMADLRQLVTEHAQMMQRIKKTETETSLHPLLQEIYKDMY

A short description of assay [12]: qHTS assay to identify small molecule antagonists of the peroxisome proliferator-activated receptor delta (PPARd) signaling pathway - cell viability counter screen (AID 743213). Further: nearly all actives have a fitted effect of over 50% in size. In a few lines: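 In this counter screen, HEK293H cells carrying a UAS-beta-lactamase reporter are co-treated with test compounds and 300 nM L165041 (final) for 17 h at 37 C; cell viability is quantified by CellTiter-Glo luminescence.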

Assay [13] in a line: qHTS assay to identify small molecule antagonists of the farnesoid-X-receptor (FXR) signaling pathway - cell viability counter screen (AID 743221; active means well fitted cell-killing curve with a large enough effect in the repeat runs, not every such curve was filed as active; further: nearly all actives have a fitted effect of over 50% in size). Summed up: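 Quantitative HTS of the Tox21 10K library run in parallel with the beta-lactamase reporter read. HEK 293T cells carrying a UAS-driven bla reporter got compound and 50 uM CDCA (final) for 16 h; ATP-based luminescence followed.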

The target of assay [14] is Vitamin D3 receptor (Homo sapiens) (UniProt P11473). Put plainly: qHTS assay to identify small molecule agonists of the vitamin D receptor (VDR) signaling pathway (AID 743222; calls by dose curve). In a few lines: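 Agonist mode, beta-lactamase reporter: fluorescence from LiveBLAzer B/G FRET substrate (2 h, room temperature) read after 16 h compound treatment at 37 C of VDR-bla cells, which were pre-incubated 4 h after seeding.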
Sequence of Vitamin D3 receptor (Homo sapiens) (P11473 whole entry, looked up): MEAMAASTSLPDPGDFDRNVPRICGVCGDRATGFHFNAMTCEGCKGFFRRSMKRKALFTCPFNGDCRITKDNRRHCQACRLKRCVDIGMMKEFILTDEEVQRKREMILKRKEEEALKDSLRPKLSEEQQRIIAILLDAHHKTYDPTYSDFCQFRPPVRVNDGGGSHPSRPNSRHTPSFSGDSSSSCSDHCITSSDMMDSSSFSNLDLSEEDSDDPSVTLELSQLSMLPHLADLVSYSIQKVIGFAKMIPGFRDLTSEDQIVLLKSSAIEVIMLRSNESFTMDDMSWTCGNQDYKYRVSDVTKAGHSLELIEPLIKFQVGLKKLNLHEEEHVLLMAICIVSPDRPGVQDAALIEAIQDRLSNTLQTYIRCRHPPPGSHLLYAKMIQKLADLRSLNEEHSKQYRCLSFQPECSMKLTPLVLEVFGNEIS

The target is the same in assay [15]. Put plainly: qHTS assay to identify small molecule antagonists of the vitamin D receptor (VDR) signaling pathway (AID 743223; active means well fitted inhibition curve with a large enough effect in the signal ratio in the repeat runs, not every such curve was filed as active; the % refers to the signal ratio). In a few lines:
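Fluorescence from LiveBLAzer B/G FRET substrate, read after 2 h at room temperature, reflects beta-lactamase reporter activity in VDR-bla cells treated 16 h at 37C with compounds and agonist 1alpha,25-dihydroxyvitamin D3 (3 nM final).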

Assay [16] is described as follows: qHTS assay to identify small molecule agonists of the farnesoid-X-receptor (FXR) signaling pathway - cell viability counter screen (AID 743218). Further: nearly all actives have a fitted effect of over 45% in size. In a few lines: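 Viability counter screen in the same wells: CellTiter-Glo luminescence, 30 min room-temperature incubation, measured after the beta-lactamase read. Cells were GeneBLAzer FXR-UAS-bla HEK 293T, compound-treated 16 h at 37C.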

Assay [17] deals with Bile acid receptor (Homo sapiens) (UniProt Q96RI1). Description: qHTS assay to identify small molecule antagonists of the farnesoid-X-receptor (FXR) signaling pathway (AID 743217; active means well fitted inhibition curve with a large enough effect in the signal ratio in the repeat runs, not every such curve was filed as active; the % refers to the signal ratio). Summed up:
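Antagonist mode: chenodeoxycholic acid at 50 uM final stimulates a UAS-driven beta-lactamase reporter in HEK 293T FXR-bla cells during 16 h, 37C compound exposure. Read-out is FRET substrate fluorescence after 2 h at room temperature.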

Assay [18] has the same target. Put plainly: qHTS assay to identify small molecule agonists of the farnesoid-X-receptor (FXR) signaling pathway (AID 743220; active means well fitted activation curve with a large enough effect in the signal ratio in the repeat runs, not every such curve was filed as active; the % refers to the signal ratio). In a few lines:
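FXR-UAS-bla HEK 293T cells carrying a UAS-driven beta-lactamase reporter were plated for 5 h at 37C/5% CO2, then exposed to DMSO-dissolved Tox21 10K compounds for 16 h at 37C. A LiveBLAzer B/G FRET substrate was loaded for 2 h at room temperature before fluorescence reading.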

Assay [19] addresses Peroxisome proliferator-activated receptor gamma (Homo sapiens) (UniProt P37231). Description: qHTS assay to identify small molecule antagonists of the peroxisome proliferator-activated receptor gamma (PPARg) signaling pathway (AID 743191; calls by dose curve; further: series mostly up to about 63 µM; nearly all actives have a fitted effect of over 30% in size). In a few lines: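 GeneBLAzer PPARg UAS-bla HEK293H cells carrying a UAS-driven beta-lactamase reporter were plated at 3000 cells/well, preincubated 5 h at 37C, then given compound for 17 h at 37C; LiveBLAzer B/G FRET substrate was read after 1 h at room temperature.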

The target of assay [20] is Peroxisome proliferator-activated receptor delta (Homo sapiens) (UniProt Q03181). Description: qHTS assay to identify small molecule antagonists of the peroxisome proliferator-activated receptor delta (PPARd) signaling pathway (AID 743215; active means well fitted inhibition curve with a large enough effect in the signal ratio in the repeat runs, not every such curve was filed as active; the % refers to the signal ratio;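 further: cells stimulated with agonist L165041 at 300 nM final during compound exposure; series mostly up to about 62 µM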). In a few lines: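 Agonist L165041 (300 nM final) added with compound to PPARd-bla HEK293H UAS-bla reporter cells; 17 h incubation at 37 C. Read-out: LiveBLAzer FRET substrate, 2 h at room temperature, fluorescence intensity.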

Inconclusive results are not listed. Calls of active or inactive are those of the source. Unless noted, the call rests on the fitted dose curve; in most records, active means well fitted curve in the direction sought with a large enough effect in the repeat runs; inconclusive means weak or mixed curves; inactive means no such curve, though single readings can be large; an effect the other way counts as inactive or inconclusive.

Sequence of Bile acid receptor (Homo sapiens) (Q96RI1 whole entry, looked up): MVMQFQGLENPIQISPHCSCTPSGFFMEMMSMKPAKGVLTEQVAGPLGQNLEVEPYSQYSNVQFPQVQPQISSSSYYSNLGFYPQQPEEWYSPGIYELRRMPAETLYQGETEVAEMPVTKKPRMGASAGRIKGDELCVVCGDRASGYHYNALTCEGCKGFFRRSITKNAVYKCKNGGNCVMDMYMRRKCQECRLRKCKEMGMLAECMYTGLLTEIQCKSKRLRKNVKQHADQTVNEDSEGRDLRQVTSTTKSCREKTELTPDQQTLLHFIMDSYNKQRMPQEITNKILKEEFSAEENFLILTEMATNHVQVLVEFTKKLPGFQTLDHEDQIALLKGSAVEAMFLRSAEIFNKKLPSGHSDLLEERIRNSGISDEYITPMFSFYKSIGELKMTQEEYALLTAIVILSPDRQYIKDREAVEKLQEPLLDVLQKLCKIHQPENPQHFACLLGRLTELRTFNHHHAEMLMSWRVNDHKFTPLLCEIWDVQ
Sequence of Aryl hydrocarbon receptor (Homo sapiens) (P35869 whole entry, looked up): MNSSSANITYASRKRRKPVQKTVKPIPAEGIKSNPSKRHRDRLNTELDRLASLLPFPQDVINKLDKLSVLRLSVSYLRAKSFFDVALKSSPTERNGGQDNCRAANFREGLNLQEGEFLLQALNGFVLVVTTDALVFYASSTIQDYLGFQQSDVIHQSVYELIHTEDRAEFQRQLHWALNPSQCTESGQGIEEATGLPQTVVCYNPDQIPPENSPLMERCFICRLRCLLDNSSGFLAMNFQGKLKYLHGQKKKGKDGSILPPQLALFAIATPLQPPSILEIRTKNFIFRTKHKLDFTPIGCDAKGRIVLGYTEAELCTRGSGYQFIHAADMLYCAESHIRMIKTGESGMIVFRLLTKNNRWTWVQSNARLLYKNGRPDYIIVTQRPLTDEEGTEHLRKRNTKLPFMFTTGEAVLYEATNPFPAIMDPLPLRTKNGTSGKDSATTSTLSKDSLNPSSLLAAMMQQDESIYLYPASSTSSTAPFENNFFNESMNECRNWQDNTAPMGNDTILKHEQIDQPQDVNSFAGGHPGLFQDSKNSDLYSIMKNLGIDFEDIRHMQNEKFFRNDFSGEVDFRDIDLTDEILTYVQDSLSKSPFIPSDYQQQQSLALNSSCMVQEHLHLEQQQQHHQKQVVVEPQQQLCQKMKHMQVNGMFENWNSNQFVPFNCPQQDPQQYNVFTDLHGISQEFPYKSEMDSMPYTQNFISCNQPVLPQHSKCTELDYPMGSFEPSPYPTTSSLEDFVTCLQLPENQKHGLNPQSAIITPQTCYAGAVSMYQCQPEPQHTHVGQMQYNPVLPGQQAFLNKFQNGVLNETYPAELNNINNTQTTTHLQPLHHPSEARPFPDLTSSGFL
Sequence of Peroxisome proliferator-activated receptor gamma (Homo sapiens) (P37231 whole entry, looked up): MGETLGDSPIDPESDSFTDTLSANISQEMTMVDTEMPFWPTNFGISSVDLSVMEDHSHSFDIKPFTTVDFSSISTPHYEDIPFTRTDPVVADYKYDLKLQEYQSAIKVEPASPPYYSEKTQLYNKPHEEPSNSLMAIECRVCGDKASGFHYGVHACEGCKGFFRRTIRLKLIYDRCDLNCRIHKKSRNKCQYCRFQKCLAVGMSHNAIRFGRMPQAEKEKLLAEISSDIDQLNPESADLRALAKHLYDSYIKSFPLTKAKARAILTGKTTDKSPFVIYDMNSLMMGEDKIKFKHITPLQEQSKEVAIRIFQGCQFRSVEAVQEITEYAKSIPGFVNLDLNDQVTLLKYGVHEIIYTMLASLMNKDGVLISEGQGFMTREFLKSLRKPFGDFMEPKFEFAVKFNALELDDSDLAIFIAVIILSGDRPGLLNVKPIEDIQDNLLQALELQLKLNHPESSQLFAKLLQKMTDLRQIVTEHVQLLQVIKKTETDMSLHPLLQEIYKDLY

Consider `CCCCC(=O)N(C)C`, for which the Potency result in assay [1], in assay [2], in [3] and in [6] was “inactive” in each case. Also, the call in [4], in [5], in assay [7], in assay [8], in [9] and in assay [10] was inactive. Moreover, the call in [11], in [12], in assay [13], in assay [14] and in assay [15] was inactive.
As to `CC(C)CCCC(C)CC=O` (centres undefined), the Potency result in [1], in assay [2], in assay [3], in [6] and in [16] was “inactive” each time. Moreover, the outcome in [4], in [5], in assay [7], in assay [8], in assay [9] and in assay [10] was inactive. Besides, the result in [11], in [12] and in [13] was inactive.
For the molecule `O=C(O)C(=O)Nc1cccc(-c2nn[nH]n2)c1`, the Potency entry in [1], in assay [2], in [3], in [6] and in assay [16] was “inactive” each time. The outcome in [4], in assay [5], in assay [7], in assay [8], in [9] and in [10] was inactive. Further, the molecule was classed as inactive in [11], in assay [12], in assay [17], in [18], in assay [13] and in assay [14]. Besides, the call in assay [15] was inactive.
In the case of `NC(Cc1c[nH]c2ccccc12)C(=O)O` (centres undefined), the Potency entry in [1], in assay [3], in assay [19] and in [6] was “inactive” each time. For the same molecule, in assay [2], the Potency was 21.2 µM (active). The call in assay [4], in assay [8], in [9], in [10], in assay [11] and in [12] was inactive. The call in [20], in [13], in assay [14] and in assay [15] was inactive.
With `CC(=O)/C=C/c1ccco1`, the Potency result in assay [1], in assay [2], in assay [3], in [6] and in [16] was “inactive” in each case. In addition, the call in assay [4], in assay [5], in assay [7], in assay [8], in [9] and in [10] was inactive. Besides, the outcome in [11], in assay [12], in assay [20], in assay [17], in assay [18] and in assay [13] was inactive. The outcome in assay [14] and in assay [15] was inactive.
For the molecule `CCCCOC(=O)[C@@H](C)Oc1ccc(Oc2ccc(C(F)(F)F)cn2)cc1`, the Potency result in assay [1], in [2], in assay [3] and in assay [16] was “inactive” each time. Moreover, the outcome in [4], in [5], in [7], in [8], in assay [9] and in assay [10] was inactive. Moreover, the outcome in assay [11], in assay [12], in assay [20], in assay [17], in [18] and in assay [13] was inactive. The outcome in [14] and in assay [15] was inactive.
